Data: PubChem BioAssay (EPA / NIEHS)
Records with an inconclusive call do not appear. Activity calls are given as the source filed them. Rule for the calls: active = hit-call score of the fitted dose curve at least 0.9, where 1 is the maximum; inconclusive = response in the unintended direction; inactive = score below 0.9.

Assay: Tanguay_ZF_120hpf_CFIN_legacy: (Legacy) Oregon State University Tanguay Lab 120 Hour Post-fertilization zebrafish Assay for Caudal Fin Malformation (AID 2283649)
Experimental: Tanguay_ZF_120hpf_legacy is a whole embryo, multiplexed endpoint assay using zebrafish larvae exposed for 120 hours post fertilization on a 96-well plate.Tanguay_ZF_120hpf_CFIN_legacy is one of one assay component(s) measured or calculated from the Tanguay_ZF_120hpf_legacy assay. It is designed to make measurements of zebrafish development as detected with brightfield microscopy of developing zebrafish embryos.Data from the assay component Tanguay_ZF_120hpf_CFIN_legacy was analyzed into 1 assay endpoints. This assay endpoint, Tanguay_ZF_120hpf_CFIN_legacy, was analyzed in the positive analysis fitting direction relative to DMSO as the negative control and baseline of activity. Using a type of morphology reporter, gain-of-signal activity can be used to understand changes in developmentals as they relate to the whole embryo. To generalize the intended target to other relatable targets, this assay endpoint is annotated to the zebrafish development intended target family, where the subfamily is caudal fin morphogenesis.
Zebrafish husbandry: Tropical 5D wild-type adult zebrafish were housed in at an approximate density of 1000 per 100 gallon tank at the Sinnhuber Aquatic Research Laboratory, Oregon State University, Corvallis, OR. Each tank was kept at standard laboratory conditions of 28C on a 14-h light/10-h dark photoperiod in fish water consisting of reverse osmosis water supplemented with a commercially available salt (Instant Ocean). Spawning funnels were placed into the tanks the night prior, and embryos were collected and staged. To increase bioavailability, the chorion was enzymatically removed using pronase (63.6mg/ml, >/= 3.5U/mg, Sigma-Aldrich: P5147) at 4 hours post fertilization (hpf) using a custom automated dechorionator.Chemical exposures: Six hpf dechorionated embryos were placed 1 embryo per well in a 96-well plate prefilled with 90 ul of EM using automated embryo placement systems (AEPS). Ten microliters of each row of dilution plate 2 was added to 2 exposure plates. The final DMSO concentration used was 0.64% (vol/vol). Thirty-two embryos were also exposed to 5uM trimethyltin chloride (positive control). Plates were sealed to prevent evaporation and foil covered to reduce light exposure and kept in a 28C incubator. Embryos were statically exposed until 120 hpf. At 24 hpf, embryos were assessed for photomotor response using a custom photomotor response analysis tool (PRAT) and for developmental toxicity endpoints (MO24: mortality at 24 hpf, DP: developmental progression, SM: spontaneous movement, and NC: notochord distortion). At 120 hpf, locomotor activity was measured using Viewpoint Zebralab and assessed for 18 endpoints. Zebrafish acquisition and analysis program (ZAAP), a custom program designed to inventory, acquire, and manage zebrafish data, was used to collect developmental endpoints as either present or absent (i.e., binary responses were recorded). If mortality occurred for an embryo (at either 24 or 120 hpf), the non-mortality endpoints were not measured.

Row | SMILES | outcome | AC50
1 | CCCCCCCCCCCCCN1CC(C)OC(C)C1 (stereo not given) | inactive | 
2 | c1ccc(N=Nc2ccccc2)cc1 | inactive | 
3 | [As]#[In] | inactive | 
4 | [Cl-].[Cl-].[Hg+2] |  | 1080 nM (active)
5 | Cc1ccc(N)c(N)c1 | inactive | 
6 | CC(C)(C)C(O)(CCc1ccc(Cl)cc1)Cn1cncn1 (stereo not given) | inactive | 
7 | Cn1cc(-c2ccccc2)c(=O)c(-c2cccc(C(F)(F)F)c2)c1 | inactive | 
8 | ClCCOCCCl | inactive | 
9 | CCN(CC)N=O | inactive | 
10 | CC(C)COC(=O)c1ccccc1C(=O)OCC(C)C | inactive | 
11 | ClC1=C(Cl)[C@]2(Cl)[C@H]3[C@H]([C@@H]4C=C[C@H]3C4)[C@@]1(Cl)C2(Cl)Cl | inactive | 
12 | Cc1ccc(N=C=O)cc1N=C=O | inactive | 
13 | Oc1ccccc1Cl | inactive | 
14 | CCC[CH2][Sn]([Cl])([CH2]CCC)[CH2]CCC | inactive | 
15 | OCCCBr | inactive | 
16 | C[N+](C)(C)CC1CO1 (stereo not given) | inactive | 
17 | Nc1ccc(Cl)cc1N | inactive | 
18 | CC(C)(C)OOC(=O)c1ccccc1 | inactive | 
19 | CN(C)[C@@H]1C(=O)C(C(N)=O)=C(O)[C@@]2(O)C(=O)C3=C(O)c4c(O)cccc4[C@@](C)(O)[C@H]3C[C@@H]12 | inactive | 
20 | CCOc1cccc(C2(N3CCN(c4ccccc4)CC3)CCC(C)CC2)c1 (stereo not given) | inactive | 

Row | SMILES | outcome | AC50
21 | CCCCCCCCn1sccc1=O | inactive | 
22 | CC(C)(OOC(C)(C)c1ccccc1)c1ccccc1 | inactive | 
23 | COC(=O)c1ccccc1N | inactive | 
24 | CN(C)c1ccccc1 | inactive | 
25 | c1ccc(NNc2ccccc2)cc1 | inactive | 
26 | C[C@]12C=CC3=C4CCC(=O)C=C4CC[C@H]3[C@@H]1CC[C@@H]2O | inactive | 
27 | O=C(O)C1C2CCC(O2)C1C(=O)O (stereo not given) | inactive | 
28 | CN(C)C(=O)Nc1ccc(Cl)cc1 | inactive | 
29 | CC(C)(C)OOC(C)(C)CCC(C)(C)OOC(C)(C)C | inactive | 
30 | CC(C)N(Cc1ccccc1)C(=O)C(C)(C)C | inactive | 
31 | COc1cc(C=O)cc2c1[C@H](COC(N)=O)[C@]1(OC(C)=O)ON2C[C@H]2[C@@H]1N2C(C)=O | inactive | 
32 | c1ccc2c(c1)oc1ccccc12 | inactive | 
33 | Brc1ccc(Oc2ccccc2)cc1 | inactive | 
34 | O=C1CCCO1 | inactive | 
35 | OCCOCCO | inactive | 
36 | CNC(=O)Oc1cccc2c1OC(C)(C)C2 | inactive | 
37 | CC(C)(O)c1cnn2c(-c3ccc(F)c(-c4c(F)cccc4C#N)c3)cnc2n1 | inactive | 
38 | CCCCOC(=O)c1ccccc1C(=O)OCc1ccccc1 | inactive | 
39 | Nc1ccc(Cc2ccc(N)cc2)cc1 | inactive | 
40 | Nc1ccc(Oc2ccc(N)cc2)cc1 | inactive | 
